Laboratory results published in publication PMC5540273 (PLoS ONE, 2017).
Where two headings read alike, the source gives them in different places.

What was measured:
[1] = tested on: CDC2L2; conditions: concentration: 1 μM,replicates: in singlicate; n = 1
[2] = tested on: T1, CDC2L5; conditions: n = 1
T1 construct: gene CDK13

[3] = tested on: T2, CDK11; conditions: concentration: 1 μM,replicates: in singlicate; n = 1
T2 construct: gene CDK19

[4] = tested on: CDK2; conditions: concentration: 1 μM,replicates: in singlicate; n = 1
[5] = tested on: CDK3; conditions: concentration: 1 μM,replicates: in singlicate; n = 1
[6] = tested on: CDK4-cyclinD1; conditions: n = 1
[7] = tested on: CDK4-cyclinD3; conditions: n = 1
[8] = tested on: CDK4; conditions: n = 1
[9] = tested on: CDK5; conditions: concentration: 1 μM,replicates: in singlicate; n = 1
[10] = tested on: CDK7; conditions: concentration: 1 μM,replicates: in singlicate; n = 1
[11] = tested on: CDK8; conditions: concentration: 1 μM,replicates: in singlicate; n = 1
[12] = tested on: CDK9; conditions: concentration: 1 μM,replicates: in singlicate; n = 1
[13] = tested on: CDKL1; conditions: concentration: 1 μM,replicates: in singlicate; n = 1
[14] = tested on: CDKL2; conditions: concentration: 1 μM,replicates: in singlicate; n = 1
[15] = tested on: CDKL3; conditions: concentration: 1 μM,replicates: in singlicate; n = 1
[16] = tested on: CDKL5; conditions: concentration: 1 μM,replicates: in singlicate; n = 1
[17] = tested on: CHEK1; conditions: concentration: 1 μM,replicates: in singlicate; n = 1
[18] = tested on: CHEK2; conditions: concentration: 1 μM,replicates: in singlicate; n = 1
[19] = tested on: CIT; conditions: concentration: 1 μM,replicates: in singlicate; n = 1
[20] = tested on: CLK1; conditions: concentration: 1 μM,replicates: in singlicate; n = 1
[21] = concentration: 1 μM,replicates: in singlicate
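Further: KINOMEscan kinase panel screen.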

For Cn1ccc2ncnc(Oc3ccc(NC(=O)Nc4cccc(C(F)(F)F)c4)c(F)c3)c21, the “%Inh” value [1] was 0%, the “%Inh” value [2, 21] was 33% and the “%Inh” value [3] was 99.3%. For the same molecule, the “%Inh” value [4] was 7%, the “%Inh” value [5] was 39% and the “%Inh” value [6, 21] was 16%. For the same molecule, the “%Inh” value [7, 21] was 0%, the “%Inh” value [8, 21] was 0% and the “%Inh” value [9] was 10%. The “%Inh” value [10] was 68%, the “%Inh” value [11] was 100% and the “%Inh” value [12] was 24%. The “%Inh” value [13] was 62%, the “%Inh” value [14] was 45% and the “%Inh” value [15] was 7%. For the same molecule, the “%Inh” value [16] was 0%, the “%Inh” value [17] was 0% and the “%Inh” value [18] was 1%. The “%Inh” value [19] was 78% and the “%Inh” value [20] was 13%.
With COc1cccc(OC)c1C(=O)Nc1cccc(-c2nn3ccccc3c2-c2ccnc(Nc3cccc(F)c3)n2)c1 [GSK361065] the “%Inh” value [1] was 0%, the “%Inh” value ([2]; 1 µM) was 1% and the “%Inh” value [3] was 0%. The “%Inh” value [4] was 0%, the “%Inh” value [5] was 0% and the “%Inh” value ([6]; 1 µM) was 0%. The “%Inh” value ([7]; 1 µM) was 7%, the “%Inh” value ([8]; 1 µM) was 0% and the “%Inh” value [9] was 21%. For the same molecule, the “%Inh” value [10] was 22%, the “%Inh” value [11] was 0% and the “%Inh” value [12] was 0%. For the same molecule, the “%Inh” value [13] was 15%, the “%Inh” value [14] was 6% and the “%Inh” value [15] was 3%. The “%Inh” value [16] was 0%, the “%Inh” value [17] was 13% and the “%Inh” value [18] was 0%. The “%Inh” value [19] was 36% and the “%Inh” value [20] was 21%.
Cn1ccc2ncnc(Oc3ccc(NC(=O)Nc4ccnc(C(F)(F)F)c4)c(Cl)c3)c21 was tested, and the “%Inh” value [1] was 0%, the “%Inh” value [2, 21] was 20% and the “%Inh” value [3] was 98%. The “%Inh” value [4] was 0%, the “%Inh” value [5] was 0% and the “%Inh” value [6, 21] was 0%. For the same molecule, the “%Inh” value [7, 21] was 0%, the “%Inh” value [8, 21] was 0% and the “%Inh” value [9] was 0%. For the same molecule, the “%Inh” value [10] was 1%, the “%Inh” value [11] was 95.5% and the “%Inh” value [12] was 0%. The “%Inh” value [13] was 34%, the “%Inh” value [14] was 3% and the “%Inh” value [15] was 0%. The “%Inh” value [16] was 19%, the “%Inh” value [17] was 0% and the “%Inh” value [18] was 2%. The “%Inh” value [19] was 18% and the “%Inh” value [20] was 0%.
CCn1c(-c2nonc2N)nc2cncc(CNC3CCNCC3)c21.Cl [SB-747651] was tested, and the “%Inh” value [1] was 0%, the “%Inh” value [2, 21] was 0% and the “%Inh” value [3] was 5%. For the same molecule, the “%Inh” value [4] was 0%, the “%Inh” value [5] was 11% and the “%Inh” value [6, 21] was 0%. The “%Inh” value [7, 21] was 14%, the “%Inh” value [8, 21] was 33% and the “%Inh” value [9] was 0%. The “%Inh” value [10] was 0%, the “%Inh” value [11] was 24% and the “%Inh” value [12] was 0%. For the same molecule, the “%Inh” value [13] was 0%, the “%Inh” value [14] was 20% and the “%Inh” value [15] was 0%. For the same molecule, the “%Inh” value [16] was 0%, the “%Inh” value [17] was 48% and the “%Inh” value [18] was 0%. For the same molecule, the “%Inh” value [19] was 24% and the “%Inh” value [20] was 31%.
For O=C(Nc1ccccc1)c1cccc(Oc2ccc3nccn3n2)c1, the “%Inh” value [1] was 28%, the “%Inh” value [2, 21] was 0% and the “%Inh” value [3] was 0%. For the same molecule, the “%Inh” value [4] was 0%, the “%Inh” value [5] was 15% and the “%Inh” value [6, 21] was 11%. The “%Inh” value [7, 21] was 6%, the “%Inh” value [8, 21] was 22% and the “%Inh” value [9] was 0%. The “%Inh” value [10] was 12%, the “%Inh” value [11] was 0% and the “%Inh” value [12] was 94.6%. For the same molecule, the “%Inh” value [13] was 0%, the “%Inh” value [14] was 20% and the “%Inh” value [15] was 0%. For the same molecule, the “%Inh” value [16] was 0%, the “%Inh” value [17] was 0% and the “%Inh” value [18] was 0%. The “%Inh” value [19] was 32% and the “%Inh” value [20] was 0%.
With CCNCC(Cc1ccccc1)NC(=O)c1cc(Br)c(-c2ccnc3[nH]ccc23)s1.Cl.Cl (stereo not shown) [GSK1383280] the “%Inh” value [1] was 22%, the “%Inh” value [2, 21] was 0% and the “%Inh” value [3] was 39%. The “%Inh” value [4] was 0%, the “%Inh” value [5] was 12% and the “%Inh” value [6, 21] was 0%. For the same molecule, the “%Inh” value [7, 21] was 6%, the “%Inh” value [8, 21] was 0% and the “%Inh” value [9] was 0%. For the same molecule, the “%Inh” value [10] was 24%, the “%Inh” value [11] was 0% and the “%Inh” value [12] was 19%. For the same molecule, the “%Inh” value [13] was 17%, the “%Inh” value [14] was 0% and the “%Inh” value [15] was 0%. The “%Inh” value [16] was 0%, the “%Inh” value [17] was 20% and the “%Inh” value [18] was 42%. The “%Inh” value [19] was 73% and the “%Inh” value [20] was 59%.
For Cn1ccc2ncnc(Oc3ccc(NC(=O)Nc4cnn(C(C)(C)C)c4)c(Cl)c3)c21, the “%Inh” value [1] was 0%, the “%Inh” value [2, 21] was 45% and the “%Inh” value [3] was 99.6%. The “%Inh” value [4] was 0%, the “%Inh” value [5] was 0% and the “%Inh” value [6, 21] was 0%. The “%Inh” value [7, 21] was 0%, the “%Inh” value [8, 21] was 0% and the “%Inh” value [9] was 2%. For the same molecule, the “%Inh” value [10] was 27%, the “%Inh” value [11] was 97.1% and the “%Inh” value [12] was 0%. For the same molecule, the “%Inh” value [13] was 21%, the “%Inh” value [14] was 10% and the “%Inh” value [15] was 19%. The “%Inh” value [16] was 26%, the “%Inh” value [17] was 3% and the “%Inh” value [18] was 0%. The “%Inh” value [19] was 39% and the “%Inh” value [20] was 0%.
In the case of Cn1ccc2ncnc(Oc3ccc(NC(=O)Nc4cccc(C(F)(F)F)c4)c(Cl)c3)c21, the “%Inh” value [1] is reported as 5%, the “%Inh” value [2, 21] is reported as 0% and the “%Inh” value [3] is reported as 99.8%. For the same molecule, the “%Inh” value [4] was 0%, the “%Inh” value [5] was 5% and the “%Inh” value [6, 21] was 8%. The “%Inh” value [7, 21] was 0%, the “%Inh” value [8, 21] was 0% and the “%Inh” value [9] was 0%. For the same molecule, the “%Inh” value [10] was 2%, the “%Inh” value [11] was 95.9% and the “%Inh” value [12] was 2%. For the same molecule, the “%Inh” value [13] was 29%, the “%Inh” value [14] was 8% and the “%Inh” value [15] was 6%. The “%Inh” value [16] was 0%, the “%Inh” value [17] was 0% and the “%Inh” value [18] was 0%. The “%Inh” value [19] was 57% and the “%Inh” value [20] was 0%.
